The full ranking holds about 33,000 sequences; the median of “E-score (-0.5 to 0.5)” is about -0.016, and the highest 2% start at about 0.31. This is one part of a sample in which the highest values are shown more often than they occur.
Biological target: Cst6 (UniProt P40535)
Assay: PBM E-score (8-mer binding enrichment) (E-score (-0.5 to 0.5)); higher = stronger / more preferred TF binding
Conditions: protein concentration: 200 nM; construct: GST-DNA-binding domain
Procedure: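 Universal 'all 10-mer' protein binding microarrays (Agilent AMADID 015681) probed with GST-tagged S. cerevisiae TFs (full-length or DBD) made by in vitro transcription/translation (PURExpress), about 100-200 nM. Bound TF was detected with fluorescent anti-GST. Each ungapped 8-mer (which stands for itself and its reverse complement) is scored by the PBM enrichment score (E-score), a modified Wilcoxon-Mann-Whitney statistic from -0.5 to +0.5, computed with the Universal PBM Analysis Suite. Scale: above 0.35 generally sequence-specific binding.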

UniProt P40535, sequence (P40535 whole entry): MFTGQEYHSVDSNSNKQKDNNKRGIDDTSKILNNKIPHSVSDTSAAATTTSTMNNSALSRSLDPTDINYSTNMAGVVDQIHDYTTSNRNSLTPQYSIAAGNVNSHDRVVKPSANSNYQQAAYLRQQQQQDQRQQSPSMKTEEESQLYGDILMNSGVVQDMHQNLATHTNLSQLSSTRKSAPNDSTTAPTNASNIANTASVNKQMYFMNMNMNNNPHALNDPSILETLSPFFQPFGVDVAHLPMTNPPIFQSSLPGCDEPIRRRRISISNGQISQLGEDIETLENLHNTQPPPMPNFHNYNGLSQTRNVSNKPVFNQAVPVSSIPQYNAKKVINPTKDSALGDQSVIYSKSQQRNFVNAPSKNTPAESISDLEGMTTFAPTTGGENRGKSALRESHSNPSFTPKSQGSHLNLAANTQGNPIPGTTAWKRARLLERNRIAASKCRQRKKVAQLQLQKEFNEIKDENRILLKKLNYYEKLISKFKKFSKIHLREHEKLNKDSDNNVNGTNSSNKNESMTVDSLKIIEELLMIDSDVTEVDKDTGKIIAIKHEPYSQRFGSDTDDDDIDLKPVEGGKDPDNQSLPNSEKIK

Sequence	PBM E-score
AAATGACC	0.102
CTTCCTCC	-0.235
AATTTACG	0.296
AACGCGGC	0.261
AATTACGC	0.331
ACGTAAGC	0.381
AGCAGCTC	-0.28
CTCCCTGC	-0.218
TTCTGCAA	0.138
ATCATACC	0.259
CGACGTCC	-0.0701
ATTACACG	0.205
CCGTCAGG	-0.107
GACGTCAA	0.479
ATATGATA	0.296
GGATGACA	0.287
AATAATAT	0.305
AGTAATGC	0.0951
AGGCTCGA	0.0255
GAAATGAA	0.237
ATTCTCGC	-0.17
CAGTCGCG	-0.25
GCTGTCAC	0.0464
GCATATAA	0.166
GCACGGCC	0.23

Sequence	PBM E-score
ATGATGTA	0.462
AAAACGCG	0.205
CTACCACA	-0.155
CCACGTCA	0.472
CCAGTTCG	-0.0928
AAGCCATG	-0.124
GTCCCATA	-0.14
GGCATCAA	0.0768
ACTGCGTC	0.147
AGGTAATG	0.101
CATGCGTA	0.15
CGTACGGA	0.168
AAAGATCT	-0.0274
AATAGCCC	-0.132
AAAGCGCC	0.113
CCCGTCAC	0.2
AGAGTTTA	0.176
GTCATGAC	0.374
ACATAATA	0.345
ATAGAAGG	-0.208
CTACCTAG	-0.231
CGACGCCA	0.00886
CTGACGCA	0.332
AATGTCAG	-0.00168
AATGACGA	0.451

Sequence	PBM E-score
CAAGCGAG	-0.00525
AACAATCA	0.287
AATGGTGA	0.184
ATATTTAA	0.355
ACGAACAC	0.138
AATTAATC	0.197
AGCCCCAA	-0.281
GTGCGTAA	0.192
CAATGCGA	0.136
AATATTGT	0.306
AAAGGGAG	-0.152
AAGTCATA	0.283
TGCGTCAA	0.318
CCGCTTGA	0.0541
CATATGAC	0.366
GGCGGGCA	-0.0394
ACATGACT	-0.0377
ATTATGAG	0.22
AATACGTG	0.176
CAGGGTTA	-0.124
GCTCGTCA	0.238
AAGACGTA	0.215
ACGACGAC	-0.0559
CCGTAAAA	0.0767
AGTATATC	0.0089

Sequence	PBM E-score
CAGGCTAC	-0.249
GGCGTCCC	-0.225
CTAGTGAC	0.234
CGTATGGC	0.23
ATCAGACA	-0.00162
TCGTCAAA	0.195
ACATCCCC	-0.119
ATGTGACG	0.433
ACGGTCTA	-0.0035
AGTACATC	-0.0114
ACACTTAA	0.105
AAACAAAT	0.192
AGCTTTTC	-0.00677
TGGTCACA	0.0201
CCTCACGC	0.22
GCCGTAAA	0.243
AAAATGAA	0.155
GAGTTACC	-0.0903
CCGTCACG	0.176
CCAAAAAA	0.279
ACTGTCAT	0.0752
CTTTAAGC	0.0326
AAATTATA	0.278
ACAATGAT	0.269
AATTTATA	0.263

Sequence	PBM E-score
CAGTCATC	-0.0341
ATACAGAC	0.128
GTGTATGA	0.186
ACGTAAGG	0.347
ACGCGGCG	0.363
GTGACACA	0.322
ATGCCGAA	0.0887
ATCATTAC	0.375
CTACGTGA	0.0384
ATCATTGG	0.194
ATGAACTG	0.12
GTGCGGAA	-0.0138
AGTCATAA	0.217
GCTGGTCC	-0.241
CATTTTAC	0.273
ATTAACGC	0.0112
ACGTGACG	0.451
CGGTCCGC	-0.198
CTTGATGA	0.24
AATGACGG	0.35
CAGACATA	0.131
CTAAATTA	0.262
ATGGTGAG	0.0691
CAATAGGA	-0.0291
AAATAAAT	0.371

Sequence	PBM E-score
ATCTGGAA	0.184
ATATATAC	0.281
GTTGGCTA	-0.0861
AACATCAC	0.295
ATGACATC	0.478
CATGACGG	0.38
GTAGATGA	0.181
CGTGACGA	0.386
ATGTAAAC	0.269
ATAATGAC	0.295
ACACTACT	0.0264
CTTGACGC	0.214
CTCGTTCA	0.022
AAACCCGT	0.0445
GCTGATGA	0.278
CGGTATGC	-0.111
GGACCTAA	-0.105
CCGGGCGC	-0.213
GTTTTATA	0.122
CAACGTTA	0.119
ACTCCGAA	-0.169
TAACGTAA	0.452
CGTCAACG	0.344
CTTACATA	0.25
ACGGTGAT	0.121

Sequence	PBM E-score
TAATATGA	0.305
AAATGATA	0.304
AGGTAAAT	0.0678
TGCGCCAA	-0.0304
ACTCGTCA	0.351
ACATAACA	0.227
CATTGAGG	-0.0774
CATCATAG	0.326
GGCTACAC	-0.0907
ATGACGAG	0.398
GACTTAAC	-0.167
TATTTAAA	0.308
ATCAAATA	0.0992
CCTCATCC	-0.272
TAAGATAA	0.159
CAAGTGCC	0.0401
GTACGGCA	0.249
ATAAATAG	0.135
GGGATGAC	0.221
AATACGTC	0.323
GATGACCC	-0.0821
GACGAAAA	0.329
AGTCCTTA	-0.0772
TAAATTAA	0.127
CCTCGTCC	-0.35

Sequence	PBM E-score
AATTGCGA	-0.111
AGGTATTC	0.0784
CCCGTTCC	-0.132
AACTGAAG	0.0725
CGTATTGC	0.0567
CACCGTCC	-0.173
CCGTATGC	0.0167
ACTTTGAA	0.0348
ACAATTAC	0.249
TATAAGAA	0.125
TCATGTCA	0.382
CGCGCGGC	0.378
AGTGTGCC	-0.088
ACAAAAAA	0.311
GAGTTGGA	-0.0506
ATGATAAC	0.263
CCTCATCA	0.161
CGGCGGTA	0.128
TCGCTCAA	-0.091
ATGATTAA	0.329
CACAGGAA	-0.0714
AGCATGCA	-0.103
GAACCAAA	-0.0818
CGGCACGC	0.0275
CGAAGTTA	0.11

Sequence	PBM E-score
TAACGTTA	0.149
CGGTCCTC	-0.133
AACGTCAG	0.371
ACGACGTC	0.218
CGCCCGCC	-0.129
CCACGTAA	0.275
AAAGATAG	-0.026
GGTAATAC	0.111
AACGCACG	0.179
GTAATTAC	0.287
AACGTCGA	0.133
GAATGACA	0.259
AGCTATCG	-0.106
ATACATAT	0.337
GGACGTGA	-0.0809
ATGTCACC	0.465
TTAAAAAA	0.306
GTGACATA	0.471
ATACAGGC	-0.121
CCGTCAGA	-0.0924
AAATAAAA	0.186
ATGTCAGA	0.221
ACCGTTCG	0.0621
GCGTTATA	0.0248
